# From the supplement of paper PMC8728848
# This excerpt belongs to a sample that is enriched for the strongest signals.
# B1: Neuropilin-1 (Rattus norvegicus), Q9QWJ9 (protein)
# chain: MERGLPLLCATLALALALAGAFRSDKCGGTIKIENPGYLTSPGYPHSYHPSEKCEWLIQAPEPYQRIMINFNPHFDLEDRDCKYDYVEVIDGENEGGRLWGKFCGKIAPSPVVSSGPFLFIKFVSDYETHGAGFSIRYEIFKRGPECSQNYTAPTGVIKSPGFPEKYPNSLECTYIIFAPKMSEIILEFESFDLEQDSNPPGGVFCRYDRLEIWDGFPEVGPHIGRYCGQKTPGRIRSSSGILSMVFYTDSAIAKEGFSANYSVLQSSISEDFKCMEALGMESGEIHSDQITASSQYGTNWSVERSRLNYPENGWTPGEDSYREWIQVDLGLLRFVTAVGTQGAISKETKKKYYVKTYRVDISSNGEDWITLKEGNKAIIFQGNTNPTDVVFGVFPKPLITRFVRIKPASWETGISMRFEVYGCKITDYPCSGMLGMVSGLISDSQITASNQGDRNWMPENIRLVTSRTGWALPPSPHPYINEWLQVDLGDEKIVRGVIIQGGKHRENKVFMRKFKIAYSNNGSDWKMIMDDSKRKAKSFEGNNNYDTPELRAFTPLSTRFIRIYPERATHSGLGLRMELLGCEVEVPTAGPTTPNGNPVDECDDDQANCHSGTGDDFQLTGGTTVLATEKPTIIDSTIQSEFPTYGFNCEFGWGSHKTFCHWEHDSHAQLRWRVLTSKTGPIQDHTGDGNFIYSQADENQKGKVARLVSPVVYSQSSAHCMTFWYHMSGSHVGTLRVKLHYQKPEEYDQLVWMVVGHQGDHWKEGRVLLHKSLKLYQVIFEGEIGKGNLGGIAVDDISINNHIPQEDCAKPTDLDKKNTEIKIDETGSTPGYEEGKGDKNISRKPGNVLKTLDPILITIIAMSALGVLLGAVCGVVLYCACWHNGMSERNLSALENYNFELVDGVKLKKDKLNPQSNYSEA
# Tests used:
# Test in all cases: glycan array binding signal (z-score within array); higher = stronger binding
# Conditions in all cases: glycan notation: IUPAC condensed, linker removed
# [1] = target: Fuc(a1-2)Gal(b1-4)GlcNAc(b1-2)Man(a1-3)[Fuc(a1-2)Gal(b1-4)GlcNAc(b1-2)Man(a1-6)]Man(b1-4)GlcNAc(b1-4)GlcNAc
# Procedure, shortened: (§1)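 Negative Z-scores can be read as non-binding. The Z-score is calculated within each array and then averaged across arrays of one protein sequence at different concentrations or buffers and across linkers. Arrays, 3228 in all, were curated from the Consortium for Functional Glycomics database and kept only where the protein sequence was available.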
# [2] = target: Fuc(a1-2)Gal(b1-4)[Fuc(a1-3)]GlcNAc(b1-2)Man(a1-3)[Fuc(a1-2)Gal(b1-4)[Fuc(a1-3)]GlcNAc(b1-2)Man(a1-6)]Man(b1-4)GlcNAc(b1-4)GlcNAc
# Procedure, shortened: as §1
# [3] = target: Fuc(a1-2)[Gal(a1-3)]Gal
# Procedure, shortened: as §1
# [4] = target: Fuc(a1-2)[Gal(a1-3)]Gal(b1-4)GlcNAc(b1-2)Man(a1-3)[Fuc(a1-2)[Gal(a1-3)]Gal(b1-4)GlcNAc(b1-2)Man(a1-6)]Man(b1-4)GlcNAc(b1-4)GlcNAc
# Procedure, shortened: as §1
# [5] = target: Fuc(a1-2)[GalNAc(a1-3)]Gal(b1-4)GlcNAc(b1-2)Man(a1-3)[GalNAc(a1-3)[Fuc(a1-2)]Gal(b1-4)GlcNAc(b1-2)Man(a1-6)]Man(b1-4)GlcNAc(b1-4)GlcNAc
# Procedure, shortened: as §1
# [6] = target: Fuc(a1-2)[GalNAc(a1-3)]Gal(b1-4)GlcNAc(b1-3)Gal(b1-4)GlcNAc
# Procedure, shortened: as §1
# [7] = target: Fuc(a1-3)[Gal(b1-4)]GlcNAc(b1-2)Man(a1-6)[Gal(b1-4)GlcNAc(b1-2)Man(a1-3)]Man(b1-4)GlcNAc(b1-4)GlcNAc
# Procedure, shortened: as §1
# [8] = target: Fuc(a1-3)[Gal(b1-4)]GlcNAc6S
# Procedure, shortened: as §1
# [9] = target: Fuc(a1-3)[Gal3S(b1-4)]GlcNAc
# Procedure, shortened: as §1
# [10] = target: Gal(a1-3)Gal(b1-4)[Fuc(a1-3)]GlcNAc(b1-2)Man(a1-3)[Gal(a1-3)Gal(b1-4)[Fuc(a1-3)]GlcNAc(b1-2)Man(a1-6)]Man(b1-4)GlcNAc(b1-4)GlcNAc
# Procedure, shortened: as §1
# [11] = target: Gal(a1-4)Gal(b1-4)GlcNAc
# Procedure, shortened: as §1
# [12] = target: Gal(b1-2)Gal
# Procedure, shortened: as §1
# [13] = target: Gal(b1-3)GlcNAc(b1-2)Man(a1-3)[Gal(b1-3)GlcNAc(b1-2)Man(a1-6)]Man(b1-4)GlcNAc(b1-4)GlcNAc
# Procedure, shortened: as §1
# [14] = target: Gal(b1-3)[Neu5Ac(b2-6)]GalNAc
# Procedure, shortened: as §1
# [15] = target: Gal(b1-4)GalNAc(a1-3)[Fuc(a1-2)]Gal(b1-4)GlcNAc
# Procedure, shortened: as §1
# [16] = target: GlcA(b1-6)Gal
# Procedure, shortened: as §1
# [17] = target: GlcNAc(a1-4)Gal(b1-4)GlcNAc(b1-3)Gal(b1-4)[Fuc(a1-3)]GlcNAc(b1-3)Gal(b1-4)[Fuc(a1-3)]GlcNAc
# Procedure, shortened: as §1
# [18] = target: Neu5Ac(a2-3)Gal(b1-3)GalNAc
# Procedure, shortened: as §1
# [19] = target: Neu5Ac(a2-3)Gal(b1-3)GalNAc6S
# Procedure, shortened: as §1
# [20] = target: Neu5Ac(a2-3)Gal(b1-3)GlcNAc
# Procedure, shortened: as §1
# [21] = target: Neu5Ac(a2-3)Gal(b1-3)GlcNAc6S
# Procedure, shortened: as §1
# [22] = target: Neu5Ac(a2-3)Gal(b1-3)[Fuc(a1-4)]GlcNAc(b1-3)Gal(b1-4)[Fuc(a1-3)]GlcNAc
# Procedure, shortened: as §1
# [23] = target: Neu5Ac(a2-3)Gal(b1-4)GlcNAc(b1-3)Gal(b1-4)GlcNAc(b1-3)Gal(b1-4)GlcNAc
# Procedure, shortened: as §1
# [24] = target: Neu5Ac(a2-3)Gal(b1-4)[Fuc(a1-3)]GlcNAc(b1-6)[Gal(b1-3)]GalNAc
# Procedure, shortened: as §1
# [25] = target: Neu5Ac(a2-3)Gal(b1-4)[Fuc(a1-3)]GlcNAc(b1-6)[Neu5Ac(a2-3)Gal(b1-3)]GalNAc
# Procedure, shortened: as §1
# [26] = target: Neu5Ac(a2-3)GalNAc
# Procedure, shortened: as §1
# [27] = target: Neu5Ac(a2-6)Gal(b1-4)GlcNAc(b1-2)Man(a1-3)Man(b1-4)GlcNAc(b1-4)GlcNAc
# Procedure, shortened: as §1
# [28] = target: Neu5Ac(a2-6)Gal(b1-4)GlcNAc6S
# Procedure, shortened: as §1
# [29] = target: Neu5Ac(b2-6)Gal(b1-4)GlcNAc
# Procedure, shortened: as §1
# [30] = target: Neu5Gc(a2-3)Gal(b1-4)Glc
# Procedure, shortened: as §1
# [31] = target: Neu5Gc(a2-6)GalNAc
# Procedure, shortened: as §1
binder,measurement,setting,value
B1,glycan array binding signal (z-score),[1],7.46
same,glycan array binding signal (z-score),[2],2.97
same,glycan array binding signal (z-score),[3],-0.352
same,glycan array binding signal (z-score),[4],7.21
same,glycan array binding signal (z-score),[5],5.38
same,glycan array binding signal (z-score),[6],-0.035
same,glycan array binding signal (z-score),[7],-0.363
same,glycan array binding signal (z-score),[8],0.233
same,glycan array binding signal (z-score),[9],-0.201
same,glycan array binding signal (z-score),[10],4.58
same,glycan array binding signal (z-score),[11],-0.229
same,glycan array binding signal (z-score),[12],-0.273
same,glycan array binding signal (z-score),[13],-0.258
same,glycan array binding signal (z-score),[14],-0.235
same,glycan array binding signal (z-score),[15],0.018
same,glycan array binding signal (z-score),[16],-0.148
same,glycan array binding signal (z-score),[17],2.61
same,glycan array binding signal (z-score),[18],-0.323
same,glycan array binding signal (z-score),[19],-0.301
same,glycan array binding signal (z-score),[20],-0.274
same,glycan array binding signal (z-score),[21],-0.371
same,glycan array binding signal (z-score),[22],0.102
same,glycan array binding signal (z-score),[23],-0.331
same,glycan array binding signal (z-score),[24],8.12
same,glycan array binding signal (z-score),[25],4.25
same,glycan array binding signal (z-score),[26],-0.28
same,glycan array binding signal (z-score),[27],-0.309
same,glycan array binding signal (z-score),[28],-0.311
same,glycan array binding signal (z-score),[29],-0.253
same,glycan array binding signal (z-score),[30],-0.189
same,glycan array binding signal (z-score),[31],-0.331
